Screens (PubChem BioAssay)
The list is not random: actives were taken first. Their share in the collection is about 1.2%.
PG9 binder: binds the HIV-1 gp120 antibody PG9; TR-FRET gp120-PG9 antibody binding; 0.43% of 360,000 active; inhibition, % at 6.7 µM; in the data active = inhibition above about 8.5%
Rev-erbA mod: modulators of human Rev-erb alpha DNA binding; Rev-erbα–FITC-DNA binding, fluorescence polarization, 90 min; activity, % at 10 µM; 0.79% of 370,000 active;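 active = activity above about 14%, limit read from the data; passing the limit was not always enough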;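 also: 0% = DMSO wells with 35 nM protein and 100% = DMSO wells with 750 nM protein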
Target sequence (P20393 whole entry, looked up): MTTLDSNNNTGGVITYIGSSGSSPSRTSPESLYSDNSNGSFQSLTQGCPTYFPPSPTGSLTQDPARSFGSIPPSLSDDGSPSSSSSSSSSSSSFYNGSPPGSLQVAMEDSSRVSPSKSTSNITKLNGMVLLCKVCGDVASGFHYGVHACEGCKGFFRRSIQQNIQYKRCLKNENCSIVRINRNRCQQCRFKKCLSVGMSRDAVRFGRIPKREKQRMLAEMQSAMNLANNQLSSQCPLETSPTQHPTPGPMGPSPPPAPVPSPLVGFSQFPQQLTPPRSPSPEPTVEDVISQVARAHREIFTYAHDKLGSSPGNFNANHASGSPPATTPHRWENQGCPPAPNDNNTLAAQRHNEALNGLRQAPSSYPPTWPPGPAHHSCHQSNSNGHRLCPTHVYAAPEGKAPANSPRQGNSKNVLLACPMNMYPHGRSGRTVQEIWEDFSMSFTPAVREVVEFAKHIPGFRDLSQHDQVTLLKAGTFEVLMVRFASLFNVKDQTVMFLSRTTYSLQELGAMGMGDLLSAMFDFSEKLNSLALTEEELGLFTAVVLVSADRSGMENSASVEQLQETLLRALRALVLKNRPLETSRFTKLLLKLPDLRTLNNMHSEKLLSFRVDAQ
PKA-R1A act: PKA-R1A complex activation. P00514+P68181. PKA-R1A dissociation, Cy5-IP20 fluorescence polarization; scaled: DMSO 0%, 113 µM cGMP 100%. activation, % at 11.4 µM. 0.083% of 340,000 active. AID 504707;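 active = percent activation above the mean of all tested compounds plus 3 SD, cut at about 19% in these data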;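 also: higher means more PKAc released from R1A so a rise in polarization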
PKA-R2B act: activates the human PKA-R2B holoenzyme complex. P22694+P31323. PKA-R2B holoenzyme dissociation, Cy5-IP20 fluorescence polarization; R2B truncated from residue 108, S112A mutant; 0% DMSO only, 100% 113 µM cGMP. 0.079% of 340,000 active. activation, % at 11.4 µM;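 active = activation above a cutoff set at the mean over all compounds plus 3 SD, cut at about 18% in these data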;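 also: higher means more holoenzyme dissociation and a rise in polarization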
Rev-erbA confirm: confirmation of modulators of human Rev-erb alpha DNA binding; shares compounds with Rev-erbA mod; activation, % at 25 µM; AID 1259319; 61% of 3,000 active; Rev-erb alpha FITC-DNA binding, fluorescence polarization, 90 min;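 active = activation at or above a set limit, or at least 3 SD above the negative control mean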;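 also: 0% = 35 nM protein with DMSO and 100% = 750 nM protein high control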
RORg counter: RORgamma DNA-binding activity, dose-response counter-screen | purified RORgamma protein-FITC-DNA binding, fluorescence polarization | IC50, µM | shares compounds with Rev-erbA mod | 8% of 910 active;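 active = Compounds whose fitted half-maximal concentration for disrupting protein-DNA binding is below 10 micromolar; the record names Rev-erb in its text, so the target is in doubt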
* = called active by the depositor; i = inactive; x = no result given.

SMILES	PG9 binder	Rev-erbA mod	PKA-R1A act	PKA-R2B act	Rev-erbA confirm	others
Cc1cc(C)c2cc(C#N)c(SCC(=O)NCC3CCCO3)nc2c1 (stereo not given)	0	103*	6	-5	88*	RORg counter=i
CC(C)(C)c1ccc(S(=O)(=O)NCC(=O)N2CCN(c3ncccn3)CC2)cc1	x	-5	x	x	x
CCCCOc1ccc(C(=O)NC2CCCCN(Cc3cccc(Cl)c3)C2=O)cc1 (stereo not given)	x	10	x	x	x
COC(=O)[C@]12C[C@H](CC(=O)N3CCN(C(=O)c4ccco4)CC3)C(=O)N(Cc3cccc4ccccc34)C1=C[C@H](C(C)(C)C)O[C@@H]2C	x	10	x	x	x
CCN(CC(=O)NC(c1ccccc1)c1ccccc1)Cc1nc2ccccc2c(=O)[nH]1	0	3	1	2	x
Cn1cc(SCC(=O)NCC2CCCO2)c2ccccc21 (stereo not given)	-2	30*	7	3	1
CCCc1nc2sc3c(=O)n(N)cnc3c2c2c1CCCC2	-3	37*	5	-10	15
COc1ccc(-c2oc(=O)c3cc(OC)c(OC)cc3c2C#CCCCO)cc1	-1	13	-8	-3	x
Cc1cc2c(s1)c1cnn(Cc3ccc(F)cc3F)c(=O)c1n2C	x	18	x	x	x
Cc1ccc(NC(=O)c2sc3ncn(CC(=O)N4CCOCC4)c(=O)c3c2C)c(Br)c1	-1	28*	-11	-10	7
Cc1cccc2cc(COC(=O)c3cccnc3)c(=O)[nH]c12	-1	-5	1	0	x
CC[C@H]1OC(=O)[C@H](C)[C@@H](O[C@H]2C[C@@](C)(OC)[C@@H](O)[C@H](C)O2)[C@H](C)[C@@H](O[C@@H]2O[C@H](C)C[C@H](N(C)C)[C@H]2O)[C@](C)(O)C[C@@H](C)/C(=N\OCOCCOC)[C@H](C)[C@@H](O)[C@]1(C)O	x	-1	x	x	x
Cc1nn(-c2ccc(Cl)cc2)c2sc(C(=O)c3c(N)n(C)c(=O)n(C)c3=O)cc12	1	31*	-5	-4	38*	RORg counter=>40
COc1ccccc1C(=O)COC(=O)c1ccc(-n2cnnn2)cc1	0	-3	-6	-2	x
O=C1CSc2ccc(C(=O)N3CCCC(C(=O)N4CCCCC4)C3)cc2N1 (stereo not given)	x	6	x	x	x
CN(C)c1ccc2nc3c(=O)[nH]c(=O)nc-3n(CC(O)C(O)C(O)CO)c2c1 (stereo not given)	-14	33*	1	0	37*	RORg counter=i
CCN(CC)c1ccc(NC(=O)c2ccc3c(c2)OCO3)cc1	-11	16*	-4	-5	1
CN1CCN(C(=O)/C(=C/c2ccc(F)cc2)NC(=O)c2ccccc2)CC1	1	3	-1	-7	x
O=C(Nc1ccccc1)c1cc2c(=O)c3ccccc3oc2nc1C(F)(F)F	5	46*	-13	-8	34*	RORg counter=>40
O=c1c2ccccc2c(-c2ccccc2)nn1-c1cc(Cl)cc(Cl)c1	0	31*	x	x	0
Cc1ccc2c(c1)C(CS(=O)(=O)NCc1ccc(F)cc1)NC2 (stereo not given)	x	0	x	x	x
COc1ccc(C(=O)c2c[nH]c(C(=O)NCc3cccs3)c2)cc1	0	43*	-6	12	63*	RORg counter=>40
O=C(c1cc2cc(F)ccc2[nH]1)N1CCc2ccccc2C1	-2	7	11	-1	x
N#Cc1c(N)nc(SCC(=O)C23CC4CC(CC(C4)C2)C3)c(C#N)c1-c1ccc(Cl)cc1	-1	81*	2	-6	44*	RORg counter=>40
COc1ccccc1NC(=O)c1cc2c(CO)cnc(C)c2oc1=Nc1cccc(C(N)=O)c1	-3	-29	-3	-5	x
SMILES	PG9 binder	Rev-erbA mod	PKA-R1A act	PKA-R2B act	Rev-erbA confirm	others
CCCCNc1c(-c2ccc(SC3CCCCC3)c(OC)c2)nc2ccc(Cl)cn12	-2	20*	-7	-17	9
Cc1ccc(-c2nn3c(C)nnc3s2)cc1NCc1c(F)cccc1Cl	-1	23*	9	-11	2
COC[C@H]1O[C@]2(c3ccccc3)CO[C@H]1[C@@H](/C=C/c1ccccc1)C2	x	0	x	x	x
Cn1nc(C(C)(C)C)cc1NC(=O)C1(C)CCN1C(=O)c1ccccc1CCc1ccccc1 (stereo not given)	-1	20*	x	x	-1
COC(=O)c1sc(NC(=S)NC(=O)c2cc(OC)c(OC)c(OC)c2)nc1C	-2	57*	-5	-10	1
COC(=O)C1CN(Cc2cn(Cc3ccccc3)nn2)CCS(=O)(=O)N1Cc1ccccc1 (stereo not given)	x	-3	x	x	x
CCCCCCSc1ccc(-c2nc3ccc(C)cn3c2NCCCC)cc1OC	2	16*	x	x	6
O=C(NCCc1ccccc1F)C1CCC(=O)N(Cc2ccccc2F)C1 (stereo not given)	0	-2	-9	1	x
CCOc1ccc(-n2c(SCC(=O)Nc3cc(C)c(NC(=O)c4ccccc4)cc3OC)nnc2-c2ccncc2)cc1	x	-3	x	x	x
Cc1nc(SCC(=O)Nc2sccc2C(N)=O)c2c(C)c(C)sc2n1	-1	-5	-3	-1	x
COc1ccc(/C(O)=C2\C(=O)C(=O)N(c3cc(C)on3)C2c2ccc(OC)c(OC)c2)cc1OC (stereo not given)	2	1	-8	-6	x
COC(=O)COc1ccc2cc(-c3ccc(OC)cc3)c(=O)oc2c1	-1	25*	4	4	-4
CCOC(=O)N1CCN(S(=O)(=O)c2ccc(C(=O)Nc3nc4ccccc4s3)cc2)CC1	7	34*	2	-6	21*
CC(C)CCN1C(=O)c2cccc3c(N)ccc(c23)C1=O	1	139*	-8	-11	132*	RORg counter=i
O=C(NN1C(=O)/C(=C/c2ccc(O)cc2)SC1=S)c1ccccc1O	-1	16	-2	5	x
COc1cccc(OC)c1C(=O)NC(=S)Nc1cc(-c2nc3ccccc3[nH]2)ccc1Cl	7	26*	5	7	24*
Cn1nnnc1SCc1nc2ccccc2s1	-1	22*	-12	0	7
COC(=O)[C@H](CC(C)C)N(Cc1cn(Cc2ccccc2)nn1)S(=O)(=O)c1ccc(F)cc1Br	x	-4	x	x	x
Cn1c(SCC(=O)NCC2CCCO2)ncc(C(=O)Nc2ccc(Cl)cc2)c1=O (stereo not given)	-3	24*	-3	4	2
COCCN(Cc1cc2cc(C)ccc2n2nnnc12)C(=S)Nc1ccc(OC)cc1	0	-2	-4	-3	x
O=C(Nc1cccc(-c2nc3ccccc3s2)c1)c1ccc2c(c1)OCO2	-1	45*	3	-6	12
Cc1ccc(C)c(-n2c(-c3ccc(Br)cc3)csc2=NC(=O)c2ccccc2F)c1	4	38*	-7	-10	49*	RORg counter=>40
COC1=C[C@H](C(=O)NCc2ccccn2)[C@@]2(C)Cc3ccccc3[C@H]2CC1=O	x	1	x	x	x
COc1cccc(CNc2nc3ccc(C)cc3n3cnnc23)c1	2	26*	5	-4	7
CC[C@@H]1/C=C(/C)C[C@H](C)C[C@H](OC)[C@H]2O[C@@](O)(C(=O)C(=O)N3CCCC[C@H]3C(=O)O[C@H](/C(C)=C/[C@@H]3CC[C@H](Cl)[C@H](OC)C3)[C@H](C)[C@@H](O)CC1=O)[C@H](C)C[C@@H]2OC	x	11	x	x	x
